Assay results: PubChem BioAssay (NCI)
This is part of a sample that, as a whole, favours compounds with a hit. Of some 83,000 tested, about 20% had one in any assay.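 Growth was measured after 48 h exposure to one concentration of compound in 96-well plates. Values under 10 count as active.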 The source made the active and inactive calls.

Tested on: HS 578T breast
Assay: NCI-60 one-dose screen, 48 h (100 = growth as untreated, 0 = no growth, -100 = all killed)
Conditions: 10 µM

Structure (SMILES)	growth
O=C(CS(=O)(=O)c1oc(-c2ccc(Cl)cc2)nc1S(=O)(=O)c1ccc(Cl)cc1)N1CCOCC1	76% (inactive)
COc1ccc(C(=O)NC(=S)N2CCN(c3ncnc4c3cnn4-c3ccccc3)CC2)cc1	51% (inactive)
COc1cccc(COc2ccc(/C=C3\Oc4cc(O)ccc4C3=O)cc2)c1	-7.04% (active)
O=C(O)CCCCCCCCCCN1C(=O)/C(=C/c2cnc(-c3ccc(Cl)cc3)s2)SC1=S	58.6% (inactive)
COc1cccc(C(N)=Nc2ccc(OCCCCCCn3cncn3)cc2)c1	26.4% (inactive)
CN(C)c1cccc2c(S(=O)(=O)Nc3cccc(-c4csc(NC(=O)CCCCCN5CCN(c6cc7c(cc6F)C(=O)N(C6CCC(=O)NC6=O)C7=O)CC5)n4)c3)cccc12 (centres undefined)	70.4% (inactive)
Cc1ccc(C(C)C)cc1NC(=O)c1ccccc1O	43% (inactive)
NC(=Nc1ccc(OCCCCCCCCn2ccnn2)cc1)c1ccccc1	40.7% (inactive)
COc1ccc2[nH]c(O)c(N=NC(=O)c3cc(-c4ccc(C)cc4)nc4ccccc34)c2c1	91% (inactive)
CN1C(=O)/C(=C/c2nccs2)SC1=S	86.5% (inactive)
CNC(=O)c1cc(-c2ccc(NC(=O)Nc3ccc(C)cc3)cc2)nc2cccnc12	106% (inactive)
CC(=O)NNc1ccc2nnc(-c3ccc(Br)cc3)n2n1	102% (inactive)
O=c1oc2ccc(-c3ccc(F)cc3F)cc2c(=O)n1-c1ccc(F)c(Cl)c1	-0.875% (active)
CCN1CCN(c2ccc(NC(=O)Nc3ccc(-c4cc(C(=O)NC(C)C)c5ncccc5n4)cc3)cc2C(F)(F)F)CC1	-37.7% (active)
CN1CCN(c2ccc(Nc3nc(NCCCNC(=O)c4ccc(Cl)cc4)c4sccc4n3)cc2)CC1	78.8% (inactive)
CCCCCCCCCCCCCCCCCCCC(=O)NCCc1c[nH]c2ccc(O)cc12	112% (inactive)
CCCCCc1ccc(S(=O)(=O)N(C(C)=O)c2cc(-c3csc(N(C)C(C)=O)n3)ccc2N2CCN(C)CC2)cc1	35.7% (inactive)

Structure (SMILES)	growth
COc1ccc2[nH]c(O)c(N=NC(=O)COc3ccc(NC(=O)Nc4ccc(Cl)cc4)cc3)c2c1	22.8% (inactive)
CCCCCCCCCCCCCCCCCCCC(=O)NCCc1c[nH]c2ccc(OC(=O)NOCCOCCOCCOCCOCCOCCOCCOCCOCCOCCOCCOCCOCCOCCOCCOCCOCCOCCOCCOCCOCCOCCOC)cc12	-18.9% (active)
CC1(C)CC[C@]2(C(=O)N3CCOCC3)CC[C@]3(C)C(=CC[C@@H]4[C@@]5(C)CC[C@H](NCO)C(C)(C)[C@@H]5CC[C@]43C)[C@H]2C1	-68.2% (active)
Cc1ccc(-c2cc(C(=O)N=Nc3c(O)[nH]c4ccc(Br)cc34)c3ccccc3n2)cc1	67.5% (inactive)
CCC(C)S(=O)(=O)c1oc(-c2ccc(C)cc2)nc1S(=O)(=O)c1ccccc1 (centres undefined)	-12.1% (active)
CCCCCc1ccc(S(=O)(=O)Nc2cc(-c3csc(N(C)C(C)=O)n3)ccc2N2CCN(C)CC2)cc1	28.7% (inactive)
C/C(=C\CC/C=C(\C)CC/C=C(\C)CC[C@@H](O)C(C)(C)O)CC/C=C(\C)CC[C@@H](O)C(C)(C)O	39% (inactive)
CC(C)C(=O)Nc1ccc(C(=O)NC(=S)Nc2ccc(C(=O)O)cc2)cc1	98.8% (inactive)
CN1CCN(c2ccc(Nc3nc(N4CCN(S(=O)(=O)c5ccc(F)cc5)CC4)c4sccc4n3)cc2)CC1	-47.7% (active)
O=C(Cn1cc(CSc2nnc3oc4ccccc4n23)nn1)Nc1ccc(Br)cc1	20.3% (inactive)
CC1(C)CC[C@]2(C(=O)NCCCNCCCCNCCCN)CC[C@]3(C)C(=CC[C@@H]4[C@@]5(C)Cc6c([nH]c7ccccc67)C(C)(C)[C@@H]5CC[C@]43C)[C@H]2C1	93.6% (inactive)
CC(=O)Nc1nc(-c2ccc(N3CCN(C)CC3)c(NS(=O)(=O)c3ccc(C(F)(F)F)cc3)c2)cs1	38.6% (inactive)
O=C(NO)c1ccc(Cn2ccc3c(Nc4ccccc4)ncnc32)cc1	9.25% (active)
CC(=O)Nc1nc(-c2ccc(N3CCN(C)CC3)c(NS(=O)(=O)c3cccc4c(N(C)C)cccc34)c2)cs1	41% (inactive)
COC[C@@H](CC(C)C)N=C1NC(=O)/C(=C/c2ccc3ncsc3c2)N1	11.6% (inactive)
O=C(NC(=S)N1CCN(c2ncnc3c2cnn3-c2ccccc2)CC1)c1ccc(Cl)cc1	32.7% (inactive)

Tested on: NCI/ADR-RES ovarian
Assay: as above
Conditions: 10 µM

Structure (SMILES)	growth
CN1CCN(c2ccc(Nc3nc(NCCCNC(=O)c4ccc(F)cc4)c4sccc4n3)cc2)CC1	76.2% (inactive)
O=C(CS(=O)(=O)c1oc(-c2ccc(Cl)cc2)nc1S(=O)(=O)c1ccc(Cl)cc1)N1CCOCC1	28.2% (inactive)
COc1ccc(C(=O)NC(=S)N2CCN(c3ncnc4c3cnn4-c3ccccc3)CC2)cc1	61.7% (inactive)
COc1cccc(COc2ccc(/C=C3\Oc4cc(O)ccc4C3=O)cc2)c1	24.8% (inactive)
O=C(O)CCCCCCCCCCN1C(=O)/C(=C/c2cnc(-c3ccc(Cl)cc3)s2)SC1=S	11% (inactive)
COc1cccc(C(N)=Nc2ccc(OCCCCCCn3cncn3)cc2)c1	13.5% (inactive)
CN(C)c1cccc2c(S(=O)(=O)Nc3cccc(-c4csc(NC(=O)CCCCCN5CCN(c6cc7c(cc6F)C(=O)N(C6CCC(=O)NC6=O)C7=O)CC5)n4)c3)cccc12 (centres undefined)	98.4% (inactive)
Cc1ccc(C(C)C)cc1NC(=O)c1ccccc1O	29.1% (inactive)
O=c1[nH][nH]c(Nc2ccccc2)c1N=Nc1ccc(F)cc1	100% (inactive)
COc1ccc2[nH]c(O)c(N=NC(=O)c3cc(-c4ccc(C)cc4)nc4ccccc34)c2c1	71.6% (inactive)
CN1C(=O)/C(=C/c2nccs2)SC1=S	93.5% (inactive)
CNC(=O)c1cc(-c2ccc(NC(=O)Nc3ccc(C)cc3)cc2)nc2cccnc12	94.3% (inactive)
CC(=O)NNc1ccc2nnc(-c3ccc(Br)cc3)n2n1	101% (inactive)
O=c1oc2ccc(-c3ccc(F)cc3F)cc2c(=O)n1-c1ccc(F)c(Cl)c1	-15.2% (active)
CCN1CCN(c2ccc(NC(=O)Nc3ccc(-c4cc(C(=O)NC(C)C)c5ncccc5n4)cc3)cc2C(F)(F)F)CC1	-66.9% (active)
COC(=O)C(Cc1ccc(O)c(O)c1)NC(=O)C(CSC/C=C(\C)CCCC(C)CCCC(C)CCCC(C)C)NC(C)=O (centres undefined)	73.8% (inactive)
CN1CCN(c2ccc(Nc3nc(NCCCNC(=O)c4ccc(Cl)cc4)c4sccc4n3)cc2)CC1	91.6% (inactive)
CCCCCCCCCCCCCCCCCCCC(=O)NCCc1c[nH]c2ccc(O)cc12	96.2% (inactive)

Structure (SMILES)	growth
CCCCCc1ccc(S(=O)(=O)N(C(C)=O)c2cc(-c3csc(N(C)C(C)=O)n3)ccc2N2CCN(C)CC2)cc1	47.9% (inactive)
COc1ccc2[nH]c(O)c(N=NC(=O)COc3ccc(NC(=O)Nc4ccc(Cl)cc4)cc3)c2c1	102% (inactive)
CCCCCCCCCCCCCCCCCCCC(=O)NCCc1c[nH]c2ccc(OC(=O)NOCCOCCOCCOCCOCCOCCOCCOCCOCCOCCOCCOCCOCCOCCOCCOCCOCCOCCOCCOCCOCCOCCOC)cc12	89.3% (inactive)
CC1(C)CC[C@]2(C(=O)N3CCOCC3)CC[C@]3(C)C(=CC[C@@H]4[C@@]5(C)CC[C@H](NCO)C(C)(C)[C@@H]5CC[C@]43C)[C@H]2C1	-73.1% (active)
Cc1ccc(-c2cc(C(=O)N=Nc3c(O)[nH]c4ccc(Br)cc34)c3ccccc3n2)cc1	55% (inactive)
CCC(C)S(=O)(=O)c1oc(-c2ccc(C)cc2)nc1S(=O)(=O)c1ccccc1 (centres undefined)	-55.2% (active)
CCCCCc1ccc(S(=O)(=O)Nc2cc(-c3csc(N(C)C(C)=O)n3)ccc2N2CCN(C)CC2)cc1	32.7% (inactive)
C/C(=C\CC/C=C(\C)CC/C=C(\C)CC[C@@H](O)C(C)(C)O)CC/C=C(\C)CC[C@@H](O)C(C)(C)O	30.2% (inactive)
CC(C)C(=O)Nc1ccc(C(=O)NC(=S)Nc2ccc(C(=O)O)cc2)cc1	104% (inactive)
CN1CCN(c2ccc(Nc3nc(N4CCN(S(=O)(=O)c5ccc(F)cc5)CC4)c4sccc4n3)cc2)CC1	-83% (active)
O=C(Cn1cc(CSc2nnc3oc4ccccc4n23)nn1)Nc1ccc(Br)cc1	51.3% (inactive)
CC1(C)CC[C@]2(C(=O)NCCCNCCCCNCCCN)CC[C@]3(C)C(=CC[C@@H]4[C@@]5(C)Cc6c([nH]c7ccccc67)C(C)(C)[C@@H]5CC[C@]43C)[C@H]2C1	93.2% (inactive)
COc1ccc(CCN2C(=O)/C(=C/c3csc(C#N)n3)SC2=S)cc1	47% (inactive)
CC(=O)Nc1nc(-c2ccc(N3CCN(C)CC3)c(NS(=O)(=O)c3ccc(C(F)(F)F)cc3)c2)cs1	-18.2% (active)
O=C(NO)c1ccc(Cn2ccc3c(Nc4ccccc4)ncnc32)cc1	-29.4% (active)
CC(=O)Nc1nc(-c2ccc(N3CCN(C)CC3)c(NS(=O)(=O)c3cccc4c(N(C)C)cccc34)c2)cs1	94.8% (inactive)
COC[C@@H](CC(C)C)N=C1NC(=O)/C(=C/c2ccc3ncsc3c2)N1	9.71% (active)
O=C(NC(=S)N1CCN(c2ncnc3c2cnn3-c2ccccc2)CC1)c1ccc(Cl)cc1	28.1% (inactive)
